Here are results for 5 compounds from PubChem BioAssay (NCATS).

Records with an inconclusive call do not appear. A number with no mark means an inactive call. Activity calls are given as the source filed them. Calls come from the whole dose curve; as a rule, active = well fitted inhibition curve with a large enough effect; inconclusive = small, poorly fitted or top-dose-only effect; inactive = flat fitted curve, though single readings scatter.
% is set by controls: 0 for no effect and ±100 for the full control effect; potency is the fitted concentration of half-maximal effect.

The nature of the assay: P-glycoprotein substrates identified in KB-8-5-11 adenocarcinoma cell line, qHTS therapeutic library screen (AID 1346987). Note: nearly all actives have a fitted effect of over 65% in size. Particulars: KB-8-5-11 (P-gp overexpressing) viability, CellTiter-Glo, 72 h; series mostly up to 44.5 µM; activity change, negative = cytotoxicity: at the top concentration. Put shortly:
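Luminescence from CellTiter-Glo, read 5 min after addition, quantified survival of KB-8-5-11 (P-gp-overexpressing) cells exposed to compounds for 72 h. AC50 was derived from concentration-response curves.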
Consider `CC(C)S(=O)(=O)Nc1ccc(F)c(C(=O)c2c[nH]c3ncc(-c4cccnc4)cc23)c1F`, for which the “activity change, negative = cytotoxicity” value was -6.3%.
Still for that read-out and setting: then `Cc1ccc(CNc2ncnc3ccc(-c4ccc(CO)o4)cc23)o1`, with -10.2%.
In the case of `CC1(C(=O)Nc2ccc(F)nc2)CCCN1c1nc(Nc2cc(C3CC3)[nH]n2)c2cccn2n1` (stereo not given), the Potency was 2.31 µM (active).
As to `COC(=O)C(Cc1ccc(OCCn2c(=O)sc3cc(C(=O)c4ccccc4)ccc32)cc1)C(=O)OC`, the compound was classed as inactive.
On the same count and under the same terms, then `O=c1[nH]cnc2c([C@@H]3N[C@H](CO)[C@@H](O)[C@H]3O)c[nH]c12`, with “inactive”.
